Results on nine compounds are retold here after PubChem BioAssay (NCI).

The structures appear in SMILES notation. About 83,000 compounds went through this panel and 20% of them were active in at least one assay; those are over-represented in the sample as a whole.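 Assay: single dose, 48 h. Readout: percent growth (0 = no net growth; negative = cell death). Active: <10.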 A number with no mark means an inactive call. Active and inactive are the calls of the source.

Holding throughout (experiment): NCI-60 one-dose screen, 48 h (100 = growth as untreated, 0 = no growth, -100 = all killed)
The subject of test [1] is EKVX NSCLC. Conditions: 10 µM unless noted.
The test system of test [2] is SN12C renal. Conditions: 10 µM unless noted.
Test [3] deals with UO-31 renal. Conditions: 10 µM unless noted.
Test [4] has as its system TK-10 renal. As to conditions: 10 µM unless noted.
Test [5] relates to ACHN renal. As to conditions: 10 µM unless noted.
The subject of test [6] is CAKI-1 renal. As to conditions: 10 µM unless noted.
The test system of test [7] is CCRF-CEM leukemia. Conditions: 10 µM unless noted.
Test [8] has as its system MOLT-4 leukemia. As to conditions: 10 µM unless noted.
Test [9] has as its system SR leukemia. Conditions: 10 µM unless noted.
In test [10] the test system is RPMI-8226 leukemia. As to conditions: 10 µM.
In test [11] the test system is OVCAR-8 ovarian. As to conditions: 10 µM unless noted.
For test [12], the system named is OVCAR-5 ovarian. As to conditions: 10 µM unless noted.
Test [13] concerns OVCAR-4 ovarian. As to conditions: 10 µM unless noted.
In test [14] the test system is IGROV1 ovarian. As to conditions: 10 µM unless noted.
Test [15] deals with OVCAR-3 ovarian. As to conditions: 10 µM unless noted.
Test [16] relates to HS 578T breast. Conditions: 10 µM unless noted.
The test system of test [17] is NCI/ADR-RES ovarian. Conditions: 10 µM unless noted.
Test [18] relates to A498 renal. As to conditions: 10 µM unless noted.
Test [19] relates to SK-OV-3 ovarian. As to conditions: 10 µM.

As for `O=C(N/N=C/c1ccc(OC(F)F)c(OC2CCCC2)c1)c1cnn2c1NC(c1ccccc1)C2` (stereo not drawn), the growth in test [1] was 91.5%; in [2], 87.1%; in test [3], 65.1%; in [4], 91.9%; in test [5], 82.3%; in test [6] it was 62.6%. Further, the growth is 78.7% in test [7]; 54.7% in [8]; 37.4% in [9]; 73.9% in test [10]; 90.4% in [11]; 93.7% in test [12]. Further, the growth in test [13] was 61.3%; in test [14] it was 83.4%; in [15] it was 78.9%; in [16], 69.2%; in [17], 72.8%.

For `CC(C)OC1=C(Cl)C(=O)c2ccccc2C1=O`, the growth in test [1] is 103%; in test [2], 90.5%; in test [3], 76.7%; in [4], 110%; in test [6], 106%; in [18] it was 112%. The growth in test [8] is 39.8%; in test [9], 9.89% (active); in test [10] it was 24.5%; in test [11], 75.9%; in test [12], 101%; in test [13], 71.9%. For the same compound, the growth is 103% in [19]; 99.1% in [14]; 78% in test [15]; 81.5% in test [16]; 87.2% in [17].

`Cc1cc(=O)[nH]n1-c1cc(Cl)ccc1N`: the growth is 117% in test [1]; 110% in test [2]; 89.3% in [3]; 98.1% in test [4]; 100% in [5]; 120% in [18]. Further, the growth in test [8] was 112%; in test [10] it was 106%; in test [11] it was 103%; in test [12] it was 111%; in test [13], 105%; in [19], 98.6%. In addition, the growth is 109% in test [14], 124% in test [15], 123% in test [16] and 90.6% in test [17].

Turning to `CC(=O)c1cc(C)c(OC(=O)c2ccccc2)c(C)c1`, the growth was 96.5% in test [1]; 102% in test [2]; 84.3% in test [3]; 79.3% in [6]; 93.3% in [8]; 82.8% in [9]. Moreover, the growth was 80.4% in test [10]; 103% in test [11]; 106% in test [12]; 91.6% in [13]; 103% in test [19]; 123% in [14]. Also, the growth is 106% in [15], 100% in test [16] and 97.9% in [17].

With `c1ccc2cc(-c3n(Cc4ccc5ccccc5n4)c4ccccc4[n+]3Cc3ccc4ccccc4n3)ccc2c1`, the growth was 4.21% (active) in test [1]; 0.451% (active) in test [2]; -14.3% (active) in test [3]; 7.63% (active) in [5]; -47.6% (active) in test [6]; -22.3% (active) in test [18]. The growth in test [7] was 8.55% (active); in [8], -32.8% (active); in [9], -24.5% (active); in test [11], -0.932% (active); in [13], 4.26% (active); in test [14], -51% (active). Further, the growth in test [15] is -18.9% (active); in test [16] it was -9.29% (active); in test [17], 58.6%.

For the compound `O=C1NC(=O)C(CSc2ccccc2)(c2ccccc2)N1` (stereo not drawn), the growth in test [1] was 110%; in test [2], 103%; in test [3], 88.9%; in test [5], 101%; in [6] it was 87.7%; in test [18], 122%. Moreover, the growth in [7] is 97.1%; in [8], 97.8%; in [9] it was 89.9%; in [10] it was 100%; in [11], 99.3%; in test [12], 107%. Besides, the growth in test [13] was 111%; in test [19], 101%; in test [14] it was 80.4%; in test [15], 124%; in test [16] it was 106%; in [17], 99.9%.

Take `COCCOC1=C(Cl)C(=O)c2ccccc2C1=O`: the growth in test [1] was 38.9%; in test [2], 33.4%; in [3], -20.2% (active); in test [4], 97.9%; in test [5] it was 23.7%; in test [18] it was 67.6%. The growth in test [9] is 0.0172% (active); in test [10], 6.59% (active); in test [11], 13.2%; in test [12], 31.6%; in test [13] it was -21.6% (active); in [19], 87.5%. Further, the growth in test [14] is 21%; in test [15], -13.3% (active); in [16] it was 4.85% (active); in test [17] it was 20.4%.

Take `COc1c(O)c2c3c(c1OC)-c1ccccc1CC3N(S(=O)(=O)c1ccc(C)cc1)CC2` (stereo not drawn): the growth in test [1] is 106%; in test [2], 50%; in [3] it was 48%; in test [4], 83.4%; in [6] it was 51.1%; in test [18], 88.3%. In addition, the growth in test [7] was 1.29% (active); in [8], 30.7%; in [10], 90.9%; in [11] it was 53.7%; in test [12], 79.2%; in test [13] it was 71.3%. Further, the growth in test [19] is 48.9%; in test [14], 65.6%; in [15], -10.4% (active); in [16], 63%; in test [17] it was 40%.

Take `CC(=O)Nc1ccccc1-c1n[nH]c(=O)[nH]c1=O`: the growth in test [2] is 104%; in [3], 79.1%; in test [5], 95.3%; in test [6] it was 83%; in test [18], 87.8%; in [7], 105%. Further, the growth in test [8] is 109%; in test [9] it was 107%; in [10], 103%; in test [11], 106%; in test [12] it was 96.4%; in [13], 93.6%. Moreover, the growth was 99.1% in test [19]; 104% in [14]; 113% in test [15]; 77.9% in test [16]; 102% in [17].
